Assay results: PubChem BioAssay (Tox21)
Values joined by “and” are separate entries in the source; they are usually repeats but may differ in a detail not shown here. Equal values may be shown once. Records with an inconclusive call do not appear. Entries that show only a call come without a potency. The source holds several records for some structures; these can differ, active in one and inactive in another. Active and inactive are the calls of the source. The call rests on the fitted dose curve; in most records, active means well fitted inhibition curve with a large enough effect in the repeat runs; inconclusive means weak or mixed curves; inactive means no such curve, though single readings can be large or run the other way.

Target: Estrogen receptor (Homo sapiens) (UniProt P03372)
Sequence (P03372 whole entry, looked up): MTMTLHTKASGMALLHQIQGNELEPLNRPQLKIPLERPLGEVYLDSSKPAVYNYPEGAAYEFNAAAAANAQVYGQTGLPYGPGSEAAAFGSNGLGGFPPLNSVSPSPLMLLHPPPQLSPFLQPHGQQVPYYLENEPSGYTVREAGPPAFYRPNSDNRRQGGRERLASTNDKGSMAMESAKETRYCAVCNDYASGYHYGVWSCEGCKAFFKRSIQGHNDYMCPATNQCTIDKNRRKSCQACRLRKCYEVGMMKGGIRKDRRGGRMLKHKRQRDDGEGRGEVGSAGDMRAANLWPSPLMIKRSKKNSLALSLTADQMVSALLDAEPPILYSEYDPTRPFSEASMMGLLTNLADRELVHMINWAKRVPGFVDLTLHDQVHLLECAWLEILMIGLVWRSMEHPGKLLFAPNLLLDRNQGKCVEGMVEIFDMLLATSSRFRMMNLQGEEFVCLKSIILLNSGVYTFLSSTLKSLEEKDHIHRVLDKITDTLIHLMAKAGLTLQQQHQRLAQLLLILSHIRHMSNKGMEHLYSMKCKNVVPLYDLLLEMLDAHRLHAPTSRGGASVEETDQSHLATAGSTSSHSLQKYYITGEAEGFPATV
Experiment: qHTS assay to identify small molecule antagonists of the estrogen receptor alpha (ER-alpha) signaling pathway using the BG1 cell line in the presence of 0.1 nM 17-beta-estradiol (AID 1259244); further: nearly all actives have a fitted effect of over 50% in size
Conditions: VM7Luc4E2 (BG1) ERE-luciferase, antagonist mode, 0.1 nM E2, 22 h; series mostly up to 92.4 µM
From the text: National Center for Advancing Translational Sciences [NCATS]
NIH Chemical Genomics Center [NCGC]
U.S. Environmental Protection Agency [EPA]
National Institutes of Environmental Health Sciences [NIEHS]
National Toxicology Program [NTP]
U.S. Food and Drug Administration [FDA]
Estrogen receptor (ER), a member of the nuclear hormone receptor plays an important role in development, metabolic homeostasis and reproduction. Two subtypes of ER, ER-alpha and ER-beta, have similar expression patterns with some uniqueness in both types. Endocrine disrupting chemicals (EDCs) and their interactions with steroid hormone receptors like ER causes disruption of normal endocrine function. Therefore, it is important to understand the effect of environmental chemicals in ER signaling pathway. For identifying ER antagonists, VM7Luc4E2 cell line was used to screen against Tox21 compound libraries.
VM7Luc4E2 cell line (provided by Denison MS, University of California) endogenously express full-length ER-alpha and is stably transfected with a plasmid containing four estrogen responsive elements (ERE) upstream of a luciferase reporter gene. The current screening for identification of ER-alpha inhibitors against Tox21 compound libraries used lower concentration (0.1 nM) of 17beta-Estradiol as a stimulator.
Tox21 Assay Protocol Summary:
VM7Luc4E2 cells were cultured in phenol red free assay medium containing 10% charcoal stripped FBS for 5 days prior to the assay. The cells were dispensed at 4,000 cells/well in 4 uL of assay medium into white wall/solid-bottom 1536-well plates (Corning Life Sciences, Corning, NY) using a Multidrop Combi (ThermoFisher Scientific, Waltham, MA) dispenser. After the assay plates were incubated at 37C and 5% CO2 for 24 hr, 23 nL of compounds dissolved in DMSO, positive controls or DMSO only was transferred to the assay plates by a Pintool station (Kalypsys, San Diego, CA). The transfer of compounds was followed by the addition of 1 uL of 0.1 nM (final concentration) agonist (17beta-Estradiol)/assay medium using a Flying Reagent Dispenser (FRD, Aurora Discovery, San Diego, CA). The plates were incubated at 37C and 5% CO2 for 22 hr. For luciferase reporter gene assay, 4 uL of ONE-Glo reagent (Promega Corporation, Madison, WI) was added to each well using the FRD and after 30 min incubation at room temperature luminescence intensity was measured using ViewLux plate reader (PerkinElmer, Shelton, CT).
Potency means the concentration at half of the fitted maximal effect.

Q: `CC(C)c1c(CN(C)C(C)Cc2ccccc2)n(C)n(-c2ccccc2)c1=O` (stereo not given) was tested. Which Potency did it give?
A: inactive

Q: For `ClCBr`, which Potency is on record?
A: inactive

Q: `O=[N+]([O-])c1ccccc1-c1ccccc1` was tested. Which Potency did it give?
A: inactive

Q: How did the Potency turn out when `Brc1cccc(-c2ccccc2)c1` was run?
A: inactive

Q: With `Cc1ccc([N+](=O)[O-])[c]2c1[O][Hg]2` as the compound, how does the Potency read?
A: 7.5 µM (active)

Q: For `O=[N+]([O-])c1cc(C(F)(F)F)c(Cl)c([N+](=O)[O-])c1Nc1ncc(C(F)(F)F)cc1Cl`, which Potency is on record?
A: 24.3 µM (active)

Q: For `CCCCN(CCCC)C(=S)[S-].CCCCN(CCCC)C(=S)[S-].[Ni+2]`, which Potency is on record?
A: inactive

Q: `COC(=O)C(C)N(C(=O)c1ccco1)c1c(C)cccc1C` (stereo not given) was tested. Which Potency did it give?
A: inactive

Q: How did the Potency turn out when `N#Cc1sc2c(=O)c3ccccc3c(=O)c=2sc1C#N` was run?
A: 2.43 µM (active)

Q: Which Potency does the source give for `c1ccc2nc(N3CCNCC3)ccc2c1` here?
A: inactive

Q: `CCN(CC)CCN1C(=O)CN=C(c2ccccc2F)c2cc(Cl)ccc21` was tested. Which Potency did it give?
A: inactive

Q: How did the Potency turn out when `CCC[CH2][Sn]([CH2]CCC)([CH2]CCC)[O][Sn]([CH2]CCC)([CH2]CCC)[CH2]CCC` was run?
A: 0.377 µM (active)

Q: With `S=C=NCCc1ccccc1` as the compound, how does the Potency read?
A: inactive

Q: How did the Potency turn out when `CC(C)C(Nc1ccc(C(F)(F)F)cc1Cl)C(=O)OC(C#N)c1cccc(Oc2ccccc2)c1` (stereo not given) was run?
A: inactive

Q: How did the Potency turn out when `O=C(O)[C@H](O)[C@@H](O)C(=O)O` was run?
A: inactive

Q: With `CCOC(=O)Cc1ccccc1` as the compound, how does the Potency read?
A: inactive

Q: With `CCC(C)Nc1c([N+](=O)[O-])cc(C(C)(C)C)cc1[N+](=O)[O-]` (stereo not given) as the compound, how does the Potency read?
A: inactive

Q: `CC(Cc1ccc2c(c1)OCO2)NO` (stereo not given) was tested. Which Potency did it give?
A: inactive

Q: Which Potency does the source give for `CSC(C)(C)/C=N/O` here?
A: inactive

Q: For `CCCCCCC[CH2][Sn]([Cl])([Cl])[CH2]CCCCCCC`, which Potency is on record?
A: inactive

Q: `CC(C)[C@@H](Nc1ccc(C(F)(F)F)cc1Cl)C(=O)OC(C#N)c1cccc(Oc2ccccc2)c1` (stereo not given in full) was tested. Which Potency did it give?
A: inactive

Q: Which Potency does the source give for `COC(=O)N(OC)c1ccccc1COc1ccn(-c2ccc(Cl)cc2)n1` here?
A: 0.686 µM (active)

Q: `CSC(=O)c1c(C(F)F)nc(C(F)(F)F)c(C(=O)SC)c1CC(C)C` was tested. Which Potency did it give?
A: inactive

Q: Which Potency does the source give for `Cc1cccc(Cc2cnc[nH]2)c1C` here?
A: inactive

Q: For `CC(Cc1ccc(O)cc1)NCC(O)c1cc(O)cc(O)c1` (stereo not given), which Potency is on record?
A: inactive

Q: Which Potency does the source give for `CC(=O)[O][Sn]([c]1ccccc1)([c]1ccccc1)[c]1ccccc1` here?
A: inactive

Q: For `N#CC(C#N)=NNc1cccc(Cl)c1`, which Potency is on record?
A: 1.09 µM (active)

Q: Which Potency does the source give for `[O]=[Cr][O][Cr]=[O]` here?
A: inactive

Q: Which Potency does the source give for `O=c1[nH]c2cc(Cl)ccc2n1C1CCNCC1` here?
A: inactive

Q: How did the Potency turn out when `Fc1ccc(C(OCCN2CCN(CCCc3ccccc3)CC2)c2ccc(F)cc2)cc1` was run?
A: 23.7 µM (active)

Q: `BrCC(Br)(Br)Br` was tested. Which Potency did it give?
A: inactive

Q: `CN(C)C(=S)SSC(=S)N(C)C` was tested. Which Potency did it give?
A: 191 nM (active) and 273 nM (active) and 237 nM (active)

Q: With `Cc1cc2c3c(c1)C(c1ccccc1)=N[C@@H](NC(=O)c1ccncc1)C(=O)N3CC2` as the compound, how does the Potency read?
A: inactive

Q: Which Potency does the source give for `CCC1(CC)C(=O)N=C(O)NC1=O` here?
A: inactive

Q: `CCCCCCCCCCCCCCn1cc[n+](C)c1` was tested. Which Potency did it give?
A: 612 nM (active) and 761 nM (active) and inactive

Q: Which Potency does the source give for `O.O.O.O=C([O-])[C@H]([O-])[C@@H]([O-])C(=O)[O-].O=C([O-])[C@H]([O-])[C@@H]([O-])C(=O)[O-].[K+].[K+].[Sb+3].[Sb+3]` here?
A: inactive

Q: For `CCC(C)c1cccc(C(C)CC)c1O` (stereo not given), which Potency is on record?
A: inactive

Q: How did the Potency turn out when `NC1CCC(CC2CCC(N)CC2)CC1` (stereo not given) was run?
A: inactive

Q: How did the Potency turn out when `CCC(OC(C)=O)C(CC(C)NC)(c1ccccc1)c1ccccc1` (stereo not given) was run?
A: 69.2 µM (active)

Q: `COP(=S)(NC(C)C)Oc1ccc(C)cc1[N+](=O)[O-]` (stereo not given) was tested. Which Potency did it give?
A: 17.2 µM (active)
